Drawing on PubChem BioAssay, this text covers composite z-score and z-score for 13 compounds.

The source made the active and inactive calls.

Assay [1] relates to Plasmodium falciparum Sir2 (PF13_0152, Sir2A). The experiment in a line: pfSir2 binders on small-molecule microarrays, primary screen, biochemical, small-molecule microarray, 635 nm fluorescence (AID 1098).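 Note: score merges spot fluorescence intensity with its signal-to-noise ratio.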 The note with it: small-molecule microarray binding, fluorescence 635 nm; higher = more signal.
A short description of assay [2]: small-molecule microarray binders of probe aDKK1, primary screen, biochemical, biotinylated probe, 635/667 nm fluorescence (AID 1099).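 Note: score merges 667nm spot fluorescence with signal to noise across triplicate slides; reference of the scale not given here.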 The note with it: higher = more signal.
A short description of assay [3]: small-molecule microarray binders of probe aCHRDL2, primary screen, biochemical, biotinylated probe, 635/667 nm fluorescence (AID 1100). The following applies: higher = more signal.
Assay [4] is described as follows: splicing luciferase reporter signal modulators, primary screen, spliceosome inhibition project, cell-based, HEK293, splice +/- reporter (AID 1101).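 Note: HEK293 cells carrying a splicing-competent luciferase reporter gene; test concentration not given here.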 The following applies: luminescence, 24 h, higher = more signal, called active from +8 up or from −8 down. On the technique in general: Reporter assays use an easily measured gene product as a stand-in for the process of interest.

Assay [5] addresses Fibroblast growth factor 10 (Homo sapiens) (UniProt O15520). The experiment in a line: FGF10 binders on small-molecule microarrays, primary screen, biochemical, small-molecule microarray, 635 nm fluorescence (AID 1102). The following applies: FGF10 binding, fluorescence 635 nm, higher = more signal.
The subject of assay [6] is glycogen synthase kinase-3 (GSK3A per assay name; protocol says GSK3B). The experiment in a line: GSK3 binders on small-molecule microarrays, primary screen, biochemical, small-molecule microarray, 635 nm fluorescence, GSK3A (AID 1103). Note: the record names both GSK3A and GSK3B. The note with it: small-molecule microarray binding, fluorescence 635 nm; higher = more signal.
The target in assay [7] is Epidermal growth factor receptor (Homo sapiens) (UniProt P00533). The experiment in a line: EGFR binders on small-molecule microarrays, primary screen, biochemical, small-molecule microarray, 635 nm fluorescence (AID 1104).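 Note: score merges 667 nm emission intensity with spot signal to noise over triplicate slides.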 The following applies: EGFR binding, higher = more signal.
Sequence of Epidermal growth factor receptor (Homo sapiens) (P00533 whole entry, looked up): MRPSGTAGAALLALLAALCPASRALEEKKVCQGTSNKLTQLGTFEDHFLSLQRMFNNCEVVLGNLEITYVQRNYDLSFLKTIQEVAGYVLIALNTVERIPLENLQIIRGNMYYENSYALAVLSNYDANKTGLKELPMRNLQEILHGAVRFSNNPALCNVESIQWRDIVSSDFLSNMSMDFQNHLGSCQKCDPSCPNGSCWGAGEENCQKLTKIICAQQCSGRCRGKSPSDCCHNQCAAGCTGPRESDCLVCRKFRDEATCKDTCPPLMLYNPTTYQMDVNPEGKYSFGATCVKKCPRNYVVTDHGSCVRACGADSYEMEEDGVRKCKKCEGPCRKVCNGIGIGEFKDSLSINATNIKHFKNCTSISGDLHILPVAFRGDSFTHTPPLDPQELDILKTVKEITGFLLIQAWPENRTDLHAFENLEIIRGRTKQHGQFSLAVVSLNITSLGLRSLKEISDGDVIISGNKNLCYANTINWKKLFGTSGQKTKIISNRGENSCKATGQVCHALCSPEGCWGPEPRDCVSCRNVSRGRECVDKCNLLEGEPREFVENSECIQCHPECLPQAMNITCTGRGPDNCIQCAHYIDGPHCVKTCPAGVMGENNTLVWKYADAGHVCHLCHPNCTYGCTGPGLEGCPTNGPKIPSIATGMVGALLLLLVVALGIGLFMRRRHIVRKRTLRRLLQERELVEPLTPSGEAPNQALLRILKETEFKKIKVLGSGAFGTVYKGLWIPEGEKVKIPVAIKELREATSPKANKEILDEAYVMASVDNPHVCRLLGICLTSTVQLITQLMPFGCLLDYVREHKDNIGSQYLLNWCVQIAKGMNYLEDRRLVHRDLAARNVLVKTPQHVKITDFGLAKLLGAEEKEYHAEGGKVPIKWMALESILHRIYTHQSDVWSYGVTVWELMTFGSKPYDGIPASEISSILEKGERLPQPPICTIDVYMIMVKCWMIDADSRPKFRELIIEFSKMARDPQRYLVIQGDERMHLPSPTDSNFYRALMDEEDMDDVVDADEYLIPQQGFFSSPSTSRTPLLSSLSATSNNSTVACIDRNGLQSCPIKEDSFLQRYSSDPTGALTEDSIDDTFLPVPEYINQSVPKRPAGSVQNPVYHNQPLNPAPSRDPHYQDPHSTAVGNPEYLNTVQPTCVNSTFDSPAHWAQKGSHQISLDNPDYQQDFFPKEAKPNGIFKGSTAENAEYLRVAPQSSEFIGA
The target in assay [8] is Follistatin-related protein 3 (Homo sapiens) (UniProt O95633). The experiment in a line: FSTL3 binders on small-molecule microarrays, primary screen, biochemical, small-molecule microarray, 635 nm fluorescence (AID 1105).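 Note: score merges emission near 667 nm and signal to noise per printed spot across three slides.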 The note with it: FSTL3 binding, higher = more signal.
Sequence of Follistatin-related protein 3 (Homo sapiens) (O95633 whole entry, looked up): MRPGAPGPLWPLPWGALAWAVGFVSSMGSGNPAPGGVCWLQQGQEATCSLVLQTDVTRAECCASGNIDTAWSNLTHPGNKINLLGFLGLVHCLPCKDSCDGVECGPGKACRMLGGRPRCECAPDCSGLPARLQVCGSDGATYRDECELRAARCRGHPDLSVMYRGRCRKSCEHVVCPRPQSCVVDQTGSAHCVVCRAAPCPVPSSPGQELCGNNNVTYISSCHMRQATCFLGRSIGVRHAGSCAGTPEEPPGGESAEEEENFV
The target of assay [9] is Dickkopf-related protein 1 (Homo sapiens) (UniProt O94907). The assay is described as follows: DKK1 binders on small-molecule microarrays, primary screen, biochemical, small-molecule microarray, 635 nm fluorescence scan (AID 1106).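 Note: score merges emission near 667 nm with signal to noise over three replicate slides.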 The following applies: DKK1 binding, higher = more signal.
Sequence of Dickkopf-related protein 1 (Homo sapiens) (O94907 whole entry, looked up): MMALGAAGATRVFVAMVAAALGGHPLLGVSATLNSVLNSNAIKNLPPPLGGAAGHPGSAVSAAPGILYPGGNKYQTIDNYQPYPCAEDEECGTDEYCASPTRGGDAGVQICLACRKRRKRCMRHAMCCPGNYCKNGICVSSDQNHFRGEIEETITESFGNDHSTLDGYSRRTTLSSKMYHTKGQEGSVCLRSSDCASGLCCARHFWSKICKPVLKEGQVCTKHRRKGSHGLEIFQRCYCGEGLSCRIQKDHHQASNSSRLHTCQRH
Assay [10] concerns Inhibin beta A chain (activin A). The experiment in a line: INHBA (activin A) binders on microarrays, primary screen, biochemical, small-molecule microarray, 635 nm fluorescence scan (AID 1107).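 Note: mouse activin A protein probed at 4.33 µg/mL on printed slides; score merges bound-protein fluorescence near 667 nm with spot signal-to-noise.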 The note with it: small-molecule microarray binding, higher = more signal.

Sequence of Fibroblast growth factor 10 (Homo sapiens) (O15520 whole entry, looked up): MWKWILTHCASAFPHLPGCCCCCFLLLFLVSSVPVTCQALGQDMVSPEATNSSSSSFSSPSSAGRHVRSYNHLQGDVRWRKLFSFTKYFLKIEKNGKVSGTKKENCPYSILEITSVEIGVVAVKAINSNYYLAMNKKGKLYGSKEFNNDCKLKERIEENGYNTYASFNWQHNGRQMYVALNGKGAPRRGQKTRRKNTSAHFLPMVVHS

In the case of `CCOC(=O)[C@H]1C/C=C/C[C@H](C(=O)OCC)C(=O)O[C@H]2[C@@H](OC)O[C@H](CO)[C@@H](OC(=O)Nc3ccc(C#N)cc3)[C@@H]2OC1=O`, the composite z-score is 0.859 in assay [1]; -0.114 in [2]; 0.0682 in [3]; 0.322 in assay [5]; -0.0841 in [6]; -0.226 in assay [7]. The composite z-score in [8] was 0.413; in assay [9] it was -0.255; in assay [10] it was 0.189. Besides, the z-score in assay [4] was -2.6 (inactive).

Turning to `CCN(CC)c1ccc(N2CC=CC34O[C@@H]5/C=C\CCCOC(=O)C5[C@H]3C(=O)N(CCO)[C@@H]4C2=O)cc1` (stereo not given in full), the composite z-score in [1] is 1.1; in [2], -0.221; in assay [3] it was 0.63; in assay [5], -1.12; in assay [6] it was -0.404; in assay [7] it was -1.28. Also, the results for the composite z-score in assay [8], in assay [9] and in assay [10] were -0.957, -1.14 and 0.0809, respectively. For the same compound, the z-score in assay [4] is -0.375 (inactive).

Turning to `CC1(C)[C@@H]2CC(C(O)C3C=CC4C(=O)N(c5ccccc5)C(=O)C4N3Nc3ccccc3)=C[C@H]1C2` (stereo not given in full), the composite z-score was 0.576 in [1]; 0.592 in assay [2]; 0.663 in assay [3]; 0.104 in assay [5]; 0.33 in assay [6]; -0.316 in [7]. The composite z-score came to 0.114 in assay [8], 0.011 in assay [9] and 1.2 in [10]. The z-score in [4] was 0.99 (inactive).

Take `COc1ccc([Si](C)(C)[C@H]2[C@H](CCO)O[C@@]3(C(=O)N(Cc4ccc(N5C(=O)COc6ccccc65)cc4)c4ccccc43)[C@@H]2C)cc1`: the composite z-score in assay [1] is 0.0297; in assay [2], -0.0813; in assay [3] it was 0.812; in assay [5], -0.712; in assay [6], -1.01; in [7], -0.95. Besides, the composite z-score in assay [8] is -0.534; in assay [9], -0.297; in assay [10], -0.515. Further, the z-score in assay [4] is -1.15 (inactive).

As to `CCOC(=O)C[C@H]1[C@H](OC(=O)Cc2ccc3c(c2)OCO3)[C@@H](NC(=O)c2ccc(-c3ccccc3)cc2)c2cc(OCCCO)ccc2N1C(=O)Cc1ccc(OC)cc1`, the composite z-score in [1] is 0.489; in assay [2], 0.55; in assay [3], 0.456; in [5] it was 0.463; in assay [6] it was 0.116; in [7], -0.0154. The composite z-score in [8] was 0.543; in [9], -0.0143; in assay [10], 0.0884. Moreover, the z-score in assay [4] was -2.01 (inactive).

For the compound `C#CCN(CC=C(C)C)[C@H](CO)c1ccccc1`, the composite z-score in [1] was -0.383; in assay [2], -0.127; in [3] it was -0.209; in assay [5] it was -0.0443; in assay [6], 0.81; in assay [7] it was 0.372. Moreover, the composite z-score in assay [8] came out at 0.0894; in assay [9], 0.352; in assay [10], 0.942. The z-score in [4] was -1.21 (inactive).

For the compound `O=C1OCCC/C=C\[C@H]2OC34C=CCN(Cn5nnc6ccccc65)C(=O)[C@H]3N(CCCCCCO)C(=O)[C@@H]4C12` (stereo not given in full), the composite z-score was 1.53 in assay [1]; -0.234 in assay [2]; 0.489 in assay [3]; -1.41 in [5]; -0.662 in assay [6]; -0.636 in [7]. Besides, the results for the composite z-score in [8], in [9] and in assay [10] were -0.321, -0.774 and 1.12, respectively. The z-score in assay [4] is -1.57 (inactive).

Take `C=CCC(OC(C)=O)[C@@H]1[C@@H](N(Cc2cccc3ccccc23)C(=O)c2ccc(-c3ccccc3)cc2)c2cc(OCCCO)ccc2N1C(=O)Cc1ccc(OC)cc1` (stereo not given in full): the composite z-score is 0.283 in assay [1]; -0.0675 in assay [2]; 0.0188 in assay [3]; 0.168 in assay [5]; 0.0341 in assay [6]; 0.23 in [7]. Also, the results for the composite z-score in assay [8], in assay [9] and in [10] were 0.431, 0.0533 and 0.884, respectively. For the same compound, the z-score in assay [4] was -1.08 (inactive).

For the compound `COCCOC(=O)N1C(=O)[C@@]2(c3cc(C#CCNC(N)=O)ccc31)[C@H](C(=O)NC[C@H](O)c1ccccc1)[C@H]1C(=O)O[C@H](c3ccccc3)[C@H](c3ccccc3)N1[C@@H]2c1ccccc1OCCO`, the composite z-score in [1] was 1.5; in assay [2], -0.547; in assay [3], 0.218; in [5] it was 1.04; in assay [6], 0.628; in assay [7], 0.366. Besides, the values for the composite z-score in [8], in [9] and in assay [10] were 1.01, 0.711 and 1.05, respectively. The z-score in [4] was -0.0247 (inactive).

As for `O=C1O[C@H](c2ccccc2)[C@H](c2ccccc2)N2[C@H]1[C@@H](C(=O)O)[C@]1(C(=O)Nc3ccc(C#CCCO)cc31)[C@H]2c1ccc(O)cc1`, the composite z-score was 0.218 in [1]; 1.13 in [2]; 1.14 in assay [3]; -0.378 in assay [5]; -0.222 in assay [6]; -0.289 in assay [7]. In addition, the values for the composite z-score in assay [8], in assay [9] and in assay [10] were -0.321, -0.572 and 1.18, respectively. Moreover, the z-score in assay [4] was -0.765 (inactive).

As to `CCCCCC1=C2CNC(CCC)(C(=O)OC)C=C2C(C)C1=O` (stereo not given), the composite z-score in assay [1] is 0.0288; in assay [2] it was 0.719; in assay [3] it was 0.952; in assay [5] it was 0.439; in assay [6], -0.111; in [7], -0.576. In addition, the composite z-score in [8] is -0.435; in assay [9] it was -0.793; in [10] it was 1.14. Besides, the z-score in assay [4] is 2.6 (inactive).

As for `COc1ccc(C(=O)Nc2cccc(CN3C(=O)[C@]4(O[C@H](CCO)[C@@H]([Si](C)(C)c5ccc(OC)cc5)[C@@H]4C)c4ccccc43)c2)cc1`, the composite z-score in assay [1] was found to be 1.44; in assay [2], 0.541; in assay [3], 0.223; in [5] it was 0.691; in assay [6], 0.901; in assay [7], 0.0077. In addition, the composite z-score came to 0.742 in assay [8], 0.331 in [9] and 1.26 in assay [10]. Also, the z-score in assay [4] is 1.3 (inactive).

Regarding `CCOC(=O)C[C@H]1[C@H](OC(=O)c2cc3ccccc3oc2=O)[C@@H](NC(=O)Cc2ccc(OC)cc2)c2cc(OCCCO)ccc2N1C(=O)c1ccccc1`, the composite z-score in assay [1] was 0.39; in [2] it was -0.351; in assay [3], -0.355; in [5], 0.458; in [6], 0.0878; in assay [7] it was 0.436. Also, the composite z-score in assay [8] was 0.23; in [9] it was 0.313; in [10], 0.726. Besides, the z-score in [4] is -0.854 (inactive).
